Results on 20 molecules are retold here after PubChem BioAssay.

SMILES strings stand for the structures. Several values for one entry are separate records, joined by “and”; a condition that tells them apart may be missing. Identical values can stand only once. Activity calls are given as the source filed them.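 How the source made its calls, unless noted: active means compounds whose cell count with miR-34 switched on is under 0.7 times the count with it off; inactive means the rest.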

Experiment [1] can be described thus: sensitizers of A549 cells to miR-34 induction, primary screen, imaging, A549 dox-inducible miR-34, nuclei and caspase counts (AID 1347080). Further: test concentration not given here. The note with it: A549 miR-34 inducible, Hoechst nuclei count, 48 h.
A short description of experiment [2]: survival rescue of mitochondrial mutant cells in low glucose, primary screen, MELAS cybrids, Rieske KO mouse fibroblasts, CellTiter-Glo (AID 1508586;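 active means mean z-score across replicates of 1.96 or higher in either the MELAS or the Rieske mutant cell line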;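 further: test concentration not given here; z relative to plate mean and SD of compound and empty wells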).
Experiment [3] is described as follows: viability rescue of complex I mutant cybrids, primary screen, cell-based, galactose medium, ATP luminescence (AID 1645843;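 active means z-score of at least 1.8 in each of two replicates, scored against plate mean and spread of sample wells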;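 further: positive z means more ATP and so rescue of galactose-driven cybrid death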). The note with it: complex I mutant cybrid cells, 72 h, stronger effect = higher value.
The mark [4] stands for this setting: stronger effect = lower value, cell number ratio, induced over uninduced.
The mark [5] stands for this setting: measured here: relative caspase fold change +Dox/-Dox.
The mark [6] stands for this setting: measured here: total cells with miR-34 induction, stronger effect = lower value.
[7] abbreviates: measured here: total cells without miR-34 induction.
The mark [8] stands for this setting: MELAS cybrid survival, CellTiter-Glo 48 h, stronger effect = higher value.
Setting [9] is: Rieske KO mouse fibroblast survival, CellTiter-Glo 72 h.

In the case of `Cc1csc(CNc2nccc(-c3cn(C)nc3C)n2)n1`, the fold change is 0.888 (inactive) in experiment [1] (setting [4]) and 0.815 in experiment [1] (setting [5]). Also, the cell count in experiment [1] (setting [6]) is 8410; in experiment [1] (setting [7]) it was 9480. Moreover, the z-score in experiment [2] (setting [8]) was -0.307 (inactive); in experiment [2] (setting [9]) it was 0.16; in experiment [3] it was -0.445 (inactive).
As for `CCc1ccc(-c2nn(CC(=O)Nc3cnn(C)n3)c3ccccc23)cc1`, the fold change was 0.895 (inactive) in experiment [1] (setting [4]) and 1.48 in experiment [1] (setting [5]). For the same molecule, the cell count was 6460 in experiment [1] (setting [6]) and 7220 in experiment [1] (setting [7]). For the same molecule, the z-score was -0.0449 (inactive) in experiment [2] (setting [8]), -0.314 in experiment [2] (setting [9]) and 1.09 (inactive) in experiment [3].
As to `COc1cccc2ccc(-c3nnc4ccccn34)nc12`, the results for the fold change in experiment [1] (setting [4]) and in experiment [1] (setting [5]) were 0.871 (inactive) and 1.83, respectively. Also, the cell count in experiment [1] (setting [6]) was determined as 7320; in experiment [1] (setting [7]) it was 8400. The results for the z-score in experiment [2] (setting [8]), in experiment [2] (setting [9]) and in experiment [3] were -0.646 (inactive), 0.957 and -0.595 (inactive), respectively.
`CCOC(=O)c1cc2ccc(O)cc2oc1=O`: the fold change is 0.98 (inactive) in experiment [1] (setting [4]) and 0.374 in experiment [1] (setting [5]). Besides, the cell count came out at 10300 in experiment [1] (setting [6]) and 10500 in experiment [1] (setting [7]). Further, the z-score was 0.534 (inactive) in experiment [2] (setting [8]), -0.345 in experiment [2] (setting [9]) and 0.595 (inactive) in experiment [3].
Turning to `Nc1ccc(Sc2ccc(N3C(=O)c4ccc(N)cc4C3=O)cc2)cc1`, the results for the fold change in experiment [1] (setting [4]) and in experiment [1] (setting [5]) were 0.816 (inactive) and 1.86, respectively. The cell count in experiment [1] (setting [6]) was 8200; in experiment [1] (setting [7]), 10000. The values for the z-score in experiment [2] (setting [8]), in experiment [2] (setting [9]) and in experiment [3] were 0.874 (inactive), 0.253 and -0.975 (inactive), respectively.
`CNC(=O)c1cc(Oc2ccc3nc(Nc4ccc(Cl)c(C(F)(F)F)c4)[nH]c3c2)ccn1`: the fold change in experiment [1] (setting [4]) is 0.938 (inactive); in experiment [1] (setting [5]), 0.861. The cell count in experiment [1] (setting [6]) came to 2770; in experiment [1] (setting [7]) it was 2950. The z-score in experiment [2] (setting [8]) was 1.25 (inactive); in experiment [2] (setting [9]) it was -0.647; in experiment [3], -2.66 (inactive).
`CCCN1CCCCC1C(=O)Nc1c(C)cccc1C` (stereo not given): the fold change in experiment [1] (setting [4]) is 0.891 (inactive) and 0.942 (inactive); in experiment [1] (setting [5]) it was 1.17 and 1.76. The cell count in experiment [1] (setting [6]) was 9320 and 9310; in experiment [1] (setting [7]), 10500 and 9880. The z-score in experiment [2] (setting [8]) is 0.0955 (inactive); in experiment [2] (setting [9]), -0.512; in experiment [3], 0.57 (inactive).
As for `O=C(O)CCCNC(=O)NC1CCCCC1`, the fold change was 0.89 (inactive) in experiment [1] (setting [4]) and 0.215 in experiment [1] (setting [5]). In addition, the cell count worked out at 8970 in experiment [1] (setting [6]) and 10100 in experiment [1] (setting [7]). Besides, the z-score in experiment [2] (setting [8]) was 0.354 (inactive); in experiment [2] (setting [9]), -0.267; in experiment [3] it was 0.455 (inactive).
Consider `CCn1cnc(NC(=O)N(C)Cc2ccc(OC)cc2)n1`, for which the fold change in experiment [1] (setting [4]) is 0.869 (inactive); in experiment [1] (setting [5]), 1.63. The cell count in experiment [1] (setting [6]) came out at 8620; in experiment [1] (setting [7]), 9910. The z-score was -0.112 (inactive) in experiment [2] (setting [8]), -0.365 in experiment [2] (setting [9]) and 1.77 (inactive) in experiment [3].
`O=C(Nc1cccc(-c2nn[nH]n2)c1)c1cccc(F)c1`: the fold change in experiment [1] (setting [4]) is 0.949 (inactive); in experiment [1] (setting [5]) it was 0.795. Moreover, the cell count in experiment [1] (setting [6]) was 8970; in experiment [1] (setting [7]), 9450. Also, the z-score in experiment [2] (setting [8]) was 1.21 (inactive); in experiment [2] (setting [9]) it was -0.523; in experiment [3], 0.385 (inactive).
Regarding `O=C(O)c1cc(Br)ccc1NS(=O)(=O)c1ccc(Cl)cc1`, the results for the fold change in experiment [1] (setting [4]) and in experiment [1] (setting [5]) were 0.854 (inactive) and 0.75, respectively. Besides, the cell count in experiment [1] (setting [6]) amounted to 8540; in experiment [1] (setting [7]), 10000. Besides, the values for the z-score in experiment [2] (setting [8]), in experiment [2] (setting [9]) and in experiment [3] were -0.163 (inactive), -0.343 and 0.495 (inactive), respectively.
With `CC(c1ncncc1F)[C@](O)(Cn1cncn1)c1ccc(F)cc1F` (stereo not given in full), the fold change in experiment [1] (setting [4]) was 0.956 (inactive) and 0.928 (inactive); in experiment [1] (setting [5]) it was 2.43 and 0.867. In addition, the cell count is 9660 and 8390 in experiment [1] (setting [6]); 10100 and 9030 in experiment [1] (setting [7]). In addition, the figures for the z-score in experiment [2] (setting [8]), in experiment [2] (setting [9]) and in experiment [3] were -0.404 (inactive), 0.698 and 0.71 (inactive), respectively.
Turning to `CCOc1ccccc1-c1ncnc2sc(C)c(C)c12`, the fold change in experiment [1] (setting [4]) was 0.89 (inactive); in experiment [1] (setting [5]) it was 1.57. For the same molecule, the cell count was 6100 in experiment [1] (setting [6]) and 6860 in experiment [1] (setting [7]). For the same molecule, the results for the z-score in experiment [2] (setting [8]), in experiment [2] (setting [9]) and in experiment [3] were -0.535 (inactive), 0.672 and 0.07 (inactive), respectively.
With `Cn1nc(-c2cccnc2)c2[nH]c(-c3ccc4c(c3)OCCO4)nc21`, the fold change in experiment [1] (setting [4]) was 0.86 (inactive); in experiment [1] (setting [5]) it was 1.08. The cell count in experiment [1] (setting [6]) stood at 5270; in experiment [1] (setting [7]), 6130. For the same molecule, the z-score in experiment [2] (setting [8]) was 12.6 (active); in experiment [2] (setting [9]), 3.9; in experiment [3], 4.01 (active).
`Cn1nc(C(C)(C)C)cc1NC(=O)Cn1cc(-c2ccccc2N)cn1`: the fold change in experiment [1] (setting [4]) is 0.913 (inactive); in experiment [1] (setting [5]) it was 1.7. Further, the cell count was determined as 8250 in experiment [1] (setting [6]) and 9040 in experiment [1] (setting [7]). In addition, the z-score in experiment [2] (setting [8]) was 0.154 (inactive); in experiment [2] (setting [9]), -0.442; in experiment [3] it was -0.46 (inactive).
Turning to `COc1cc(Cn2cnc3nccnc3c2=O)cc(OC)c1`, the fold change in experiment [1] (setting [4]) was 0.919 (inactive); in experiment [1] (setting [5]), 2.53. Moreover, the cell count stood at 9000 in experiment [1] (setting [6]) and 9790 in experiment [1] (setting [7]). For the same molecule, the z-score in experiment [2] (setting [8]) is -0.417 (inactive); in experiment [2] (setting [9]) it was -0.582; in experiment [3] it was -0.515 (inactive).
As for `Cc1cccc(-n2cnc3cc(N)ccc32)c1`, the fold change in experiment [1] (setting [4]) is 0.889 (inactive); in experiment [1] (setting [5]) it was 1.07. The cell count stood at 8160 in experiment [1] (setting [6]) and 9170 in experiment [1] (setting [7]). Besides, the z-score in experiment [2] (setting [8]) was 1.59 (inactive); in experiment [2] (setting [9]), 0.221; in experiment [3] it was 0.94 (inactive).
As for `CC(=O)N1CCCC(Cn2cnc3scc(-c4cc(C)ccc4C)c3c2=O)C1` (stereo not given), the fold change in experiment [1] (setting [4]) was 0.917 (inactive); in experiment [1] (setting [5]) it was 1.14. For the same molecule, the cell count turned out to be 8240 in experiment [1] (setting [6]) and 8990 in experiment [1] (setting [7]). The z-score was -0.328 (inactive) in experiment [2] (setting [8]), -0.378 in experiment [2] (setting [9]) and 0.155 (inactive) in experiment [3].
`Cc1ccc2c(-c3ncnc4scc(C)c34)cccc2n1`: the fold change in experiment [1] (setting [4]) is 0.882 (inactive); in experiment [1] (setting [5]), 1.37. Further, the cell count in experiment [1] (setting [6]) came to 6650; in experiment [1] (setting [7]) it was 7540. Also, the z-score in experiment [2] (setting [8]) is -0.275 (inactive); in experiment [2] (setting [9]), -0.173; in experiment [3], 2.45 (inactive).
Regarding `NCCC(O)C(=O)NC1CC(N)C(OC2OC(CN)C(O)C(O)C2O)C(O)C1OC1OC(CO)C(O)C(N)C1O` (stereo not given), the results for the fold change in experiment [1] (setting [4]) and in experiment [1] (setting [5]) were 0.888 (inactive) and 0.936, respectively. Moreover, the cell count in experiment [1] (setting [6]) was 8210; in experiment [1] (setting [7]), 9240. Also, the values for the z-score in experiment [2] (setting [8]), in experiment [2] (setting [9]) and in experiment [3] were -1.15 (inactive), -0.0039 and 0.985 (inactive), respectively.
